48 compounds from PubChem BioAssay AID2685 (National Center for Advancing Translational Sciences (NCATS), 2010) can be followed below.

Out of some 320,000 compounds screened, about 2,100 (0.66%) were called active. Not shown: some 53% with an inconclusive outcome. Calls come from the whole dose curve; as a rule, active = well fitted inhibition curve with a large enough effect in the signal ratio, with a control signal flat (not every such curve was filed as active); inconclusive = small, poorly fitted or top-dose-only effect, or effect the other way, or a change in a side signal; inactive = flat fitted curve, though single readings scatter; the % refers to the signal ratio. For the sample, actives were picked, then their nearest neighbours and some compounds at random.
Potency is the fitted concentration of half-maximal effect.

The assay can be described thus: qHTS Assay for Lipid Storage Modulators in Drosophila S3 Cells.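 For cell number change: cells counted by Cell Tracker Red CMTPX staining in the red channel.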 For lipid storage change, negative = inhibition: % is set by controls: 0 for no effect and ±100 for the full control effect. The note with it: BODIPY lipid droplet fluorescence, 18-24 h, cells fed with added oleic acid; cell number change: measured here: cell count max response; series mostly up to 46.1 µM; lipid storage change, negative = inhibition: at the top concentration. The gist of the method:
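Laser-scanning cytometry quantifies lipid droplet accumulation (500–530 nm total intensity; droplet/cell object ratio) in oleic acid-fed (400 uM added) Drosophila S3 cells treated with a concentration series. 20 uM Triacsin C defined 100% inhibition.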
In the case of `O=C(NCc1cccc(C(F)(F)F)c1)C1CCCN(c2ncccn2)C1` (stereo unspecified), the compound was called inactive and the cell number change stood at 23.6%.

Consider `CC(=O)c1cccc(NC(=O)CSc2nnc(-c3ccncc3)o2)c1`, for which the result was inactive and the cell number change was found to be 13.1%.

As to `COc1cc(C(=O)OCC(=O)N2CCC(Cc3ccccc3)CC2)cc(OC)c1OC`, the “lipid storage change, negative = inhibition” value was 27.5% (inactive).

With `O=C1/C(=C/c2ccccc2)SC(=S)N1C1CCS(=O)(=O)C1` (stereo unspecified), the call was inactive and the cell number change worked out at 7.35%.

As to `O=C(Nc1cccc(-c2ccc(F)cc2)c1)C1CCCN(Cc2cccnc2)C1` (stereo unspecified), the “lipid storage change, negative = inhibition” value is -8.86% (inactive) and the cell number change was -21.8%.

As for `O=S(=O)(NCCc1ccccn1)c1ccc(-c2ccccn2)s1`, the “lipid storage change, negative = inhibition” value was 5.79% (inactive) and the cell number change was found to be -6.49%.

For `COc1ccccc1NS(=O)(=O)c1ccc2oc(SC(C)C(=O)N3CCNC3=O)nc2c1` (stereo unspecified), the “lipid storage change, negative = inhibition” value was 3.7% (inactive) and the cell number change worked out at -7.72%.

With `CCOc1ccc(C(=O)COC(=O)c2nn(CC)c(=O)c3ccccc23)cc1`, the compound was classed as inactive and the cell number change came out at 18.9%.

For the compound `O=S(=O)(NCC(c1ccco1)N1CCN(c2ccccc2F)CC1)c1ccc2c(c1)OCCO2` (stereo unspecified), the Potency is 23.1 µM (active).

On to `Cc1c(CC(=O)N2CCC(C(N)=O)CC2)c(=O)oc2cc3c(cc12)CCC1(CCCCC1)O3`, for which the Potency is 13 µM (active) and the cell number change came to -23.7%.

Consider `CC(=O)N1N=C(c2ccc(NS(=O)(=O)c3ccccc3)cc2)CC1c1ccco1` (stereo unspecified), for which the Potency was 9.2 µM (active) and the cell number change is -11.6%.

Take `CCC(=O)N1CCN(c2ccccc2NC(=O)c2ccc(-c3cccc([N+](=O)[O-])c3)o2)CC1`: the “lipid storage change, negative = inhibition” value is 18.4% (inactive) and the cell number change was 8.53%.

For the compound `CC1=NN(Cc2cc(C(C)(C)C)c(O)c(C(C)(C)C)c2)C(=O)C1`, the Potency is 16.4 µM (active) and the cell number change is -27.5%.

Consider `O=C(NC1CCCC1)C(c1ccc(F)cc1)N(C(=O)c1csnn1)C1CC1` (stereo unspecified), for which the “lipid storage change, negative = inhibition” value is -8.24% (inactive) and the cell number change is -11.5%.

For `O=C(NCc1ccccc1Cl)c1cnccc1C(F)(F)F`, the “lipid storage change, negative = inhibition” value was -7.42% (inactive) and the cell number change is 0.794%.

With `Cc1ccc2nc3c(cc(C(=O)NCC4CCCO4)n3C)c(=O)n2c1` (stereo unspecified), the “lipid storage change, negative = inhibition” value was 5.2% (inactive) and the cell number change is 19.4%.

For the compound `CC(CNC(=O)CN1C(=O)NC2(CCCCC2C)C1=O)c1ccccc1` (stereo unspecified), the “lipid storage change, negative = inhibition” value was 16.9% (inactive) and the cell number change is -0.107%.

Consider `COCc1nnc(NS(=O)(=O)c2ccc([N+](=O)[O-])cc2)s1`, for which the Potency was 25.9 µM (active) and the cell number change was 7.28%.

For the compound `CC1=NN(C(N)=S)C(=O)C1N=Nc1ccccc1Cl` (stereo unspecified), the Potency was 6.51 µM (active) and the cell number change stood at -28.8%.

As for `CN(C)CCNC(=O)c1sc2nc(-c3ccccc3)cc(C(F)(F)F)c2c1N`, the call was inactive and the cell number change is -18.7%.

Take `Cc1ccc(CS(=O)(=O)CC(C)(O)c2ccccc2)cc1` (stereo unspecified): the call was inactive and the cell number change was 15.3%.

`Cc1cccc(C(=O)NCCC(=O)NCc2ccccc2Cl)c1`: the Potency was 1.84 µM (active) and the cell number change was -17.5%.

For `CC(C(=O)N1CCCC1)N(c1ccccc1)S(C)(=O)=O` (stereo unspecified), the “lipid storage change, negative = inhibition” value was 18.2% (inactive) and the cell number change is -11.5%.

For the compound `COc1ccccc1NC(=O)N1CCCC1`, the “lipid storage change, negative = inhibition” value is 8.15% (inactive) and the cell number change was determined as 1.33%.

On to `O=C(O)c1ccccc1NC(=O)C1CCCO1` (stereo unspecified), for which the Potency was 23.1 µM (active) and the cell number change is -12.3%.

Regarding `COc1cc2c(cc1OC)CN(C(=O)Nc1ccccc1Cl)CC2`, the “lipid storage change, negative = inhibition” value was 11.9% (inactive) and the cell number change is -24.6%.

`O=C1NC(=S)N/C1=C\c1ccc(N2CCOCC2)cc1`: the “lipid storage change, negative = inhibition” value was -7.79% (inactive).

As for `CC(CCc1ccccc1)NC(=O)CN1CCN(c2ccc(O)cc2)CC1` (stereo unspecified), the call was inactive and the cell number change stood at 0.962%.

Regarding `COc1cc(C(c2sc3ncnn3c2O)N2CCN(c3ccccc3F)CC2)cc(OC)c1OC` (stereo unspecified), the “lipid storage change, negative = inhibition” value was 1.93% (inactive) and the cell number change is 14.8%.

For the compound `CCN(CC(=O)Nc1ccccc1OC)C(=O)C1CCC1`, the result was inactive and the cell number change is 0.934%.

As to `CN(C(=O)c1ccc(S(=O)(=O)N2CCCC2)cc1)C1CCCCC1`, the call was inactive and the cell number change was determined as -9.06%.

Take `O=C(NC12CC3CC(CC(C3)C1)C2)c1ccc(Br)o1`: the “lipid storage change, negative = inhibition” value was -6.92% (inactive) and the cell number change is -22.8%.

On to `Cc1ccc(C(=O)OCC(=O)NCCNC(=O)COC(=O)c2ccc(C)o2)o1`, for which the cell number change was 26.3% and the outcome was “inactive [at 0.0737 µM]”.

As to `O=C(c1ccccc1)N1CCn2c1nc1ccccc12`, the call was inactive and the cell number change was 7.4%.

Take `COc1cc(/C=C2\SC(=S)N(CCC(=O)Nc3ccccc3)C2=O)cc(OC)c1OC`: the cell number change was 15% and the lipid storage change, negative = inhibition is -5.12% [at 9.22 µM] (inactive).

On to `COc1ccc(S(=O)(=O)N2CCCC2)c2ccccc12`, for which the “lipid storage change, negative = inhibition” value was 4.12% (inactive) and the cell number change was 12.2%.

As to `CCc1ccc(N(CC(=O)NC(C)C)C(=O)CCC(=O)Nc2ccccn2)cc1`, the “lipid storage change, negative = inhibition” value is 13.9% (inactive) and the cell number change is -21%.

With `COc1ccc(-c2nc(SC(C)C(=O)Nc3ccc(NC(C)=O)cc3)n[nH]2)cc1` (stereo unspecified), the call was inactive and the cell number change worked out at 32.4%.

For `COc1ccc(S(=O)(=O)N2CCC(C(=O)NCc3cccc(OC)c3)CC2)cc1`, the compound was called inactive and the cell number change was determined as 29.1%.

For `Cc1cc(C)nc(NS(=O)(=O)c2ccc(NC(=O)COc3ccccc3F)cc2)n1`, the “lipid storage change, negative = inhibition” value was 13.6% (inactive) and the cell number change is 12.7%.

As to `Cn1c(SCc2cccc(C#N)c2)nc2ccccc2c1=O`, the “lipid storage change, negative = inhibition” value is 3.49% (inactive) and the cell number change was 7.25%.

As to `CCO[C@@H]1OC(C(=O)NCc2nc3ccccc3[nH]2)=C[C@H](C)[C@H]1CCCO`, the “lipid storage change, negative = inhibition” value was -29% (inactive) and the cell number change is -18.5%.

Consider `Cc1ccc(S(=O)(=O)N2CCC(C(=O)Nc3ccccc3N3CCCC3)CC2)cc1`, for which the “lipid storage change, negative = inhibition” value was 10.2% (inactive).

Consider `O=C(Cc1cccs1)N(Cc1ccco1)C1(C(=O)NC2CCCC2)CCCCC1`, for which the Potency is 3.66 µM (active) and the cell number change is -17%.

On to `CC[C@H](C)NC(=O)CCCCCn1c(=S)[nH]c2c([nH]c3ccc(OC)cc32)c1=O`, for which the “lipid storage change, negative = inhibition” value was -12.6% (inactive) and the cell number change amounted to -11.2%.

As to `O=C(Nc1nc2c(F)cc(F)cc2s1)c1ccc2c(c1)OCCO2`, the compound was called inactive and the cell number change was determined as 6.09%.

On to `O=C(Nc1ncc(Cc2cccc(Cl)c2)s1)C1CCCO1` (stereo unspecified), for which the “lipid storage change, negative = inhibition” value is 0.772% (inactive) and the cell number change is -0.923%.

As to `CCc1ccc(CNC(=O)CCCn2c(=O)c3cccn3c3cccnc32)cc1`, the call was inactive.
